Records with an inconclusive call do not appear. Values without a mark were called inactive.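 Rule for the calls: active = viability at or below 27.92% in each of two runs, the all-compound median minus 4 SD; inconclusive = no clear call, values can overlap the other calls; inactive = the rest.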
Test: viability of PTEN-null HCT116 cells – cell-based, HCT116 clonal line, CellTiter-Glo, pilot screen (AID 824);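 note: 0% = 20 µM Hyamine control and 100% = vehicle cell control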
Conditions: HCT116 PTEN-deleted viability, 60 h, at 10 µM, hits give low values
COc1cc(Cl)c(S(=O)(=O)n2cnc(C)c2)cc1Cl showed a viability of 104%.
For O=C(CN1CCOc2ccccc21)NCc1ccccc1, the viability was 86%.
CC(C)CCNC(=O)CCS(=O)(=O)c1cccc2nonc12 showed a viability of 103%.
O=C1CC(c2ccc(S(=O)(=O)NCc3ccccc3)cc2)CN1 (stereo not given) showed a viability of 87.9%.
Work on CC(=O)c1ccc(NC(=O)CSC(C)C)cc1 yielded a viability of 97.9%.
CCn1cc(C(=O)NCC2CCCO2)c2cc(OC)c(OC)cc2c1=O (stereo not given) gave a viability of 101%.
COc1ccc(CNc2nc3c(c(=O)[nH]c(=O)n3C)n2Cc2ccccc2C)cc1 showed a viability of 89.5%.
Compound Cc1cc(C)nc(NS(=O)(=O)c2ccc(Br)s2)c1 has a viability of 93.5%.
Work on CC(C)CCSc1nnc(Cn2c(=O)sc3ccccc32)n1C yielded a viability of 83.5%.
With O=P(/C(=N/O)Sc1ccccc1)(N1CCOCC1)N1CCOCC1 the viability was 97%.
CC1(C)Cc2c(C#N)c(N)sc(=S)c2CO1 gave a viability of 106%.
CCOC(=O)N1CCN(C(=O)COc2ccc(Br)cc2)CC1 gave a viability of 90.6%.
In the case of COc1ccc(-c2nc(C(N)=O)c3[nH]c(=O)n(-c4ccccc4OC)c3n2)c(OC)c1, the viability is reported as 63.2%.
O=C(Nc1nc(-c2ccccc2)cs1)c1cccs1 showed a viability of 72.8%.
In the case of CC(NC(=O)C1CCC1)c1ccc2c(c1)OCO2 (stereo not given), the viability is reported as 91.7%.
Compound Cc1cc(N2C(=O)CC(Cc3ccccc3)C2=O)no1 (stereo not given) has a viability of 103%.
Work on Cc1cc(C)n2nc3nc4c(cc3c2n1)CCCC4 yielded a viability of 82.7%.
O=C(Nc1ccncc1)c1ccccc1F gave a viability of 98%.
In the case of COC(=O)C1C(=O)c2c([nH]c(C(=O)OC3CCCCCC3)c2C)CC1C (stereo not given), the viability is reported as 91.1%.
Compound O=C1CCC(=O)N1c1ccc(CSc2nnnn2C2CCCCC2)cc1 has a viability of 97.6%.
Work on Cc1ccc(C2CC(c3cccc(C)c3)n3ncnc3N2)cc1 (stereo not given) yielded a viability of 86.1%.
Work on CCOc1cccc(NC(=O)c2ccc(S(=O)(=O)N(C)C)cc2)c1 yielded a viability of 92.4%.
COc1ccc(C2N(c3ccc(OC)cc3)C(=O)C3CCCN32)cc1 (stereo not given) showed a viability of 102%.
Compound Fc1cccc(-c2cc3nc4c(c(N5CCC6(CC5)OCCO6)n3n2)CCCC4)c1 has a viability of 61.5%.
Compound O=C(COC(=O)C1CC(=O)N(C2CCCCC2)C1)c1ccc(F)cc1 (stereo not given) has a viability of 101%.
Compound CCOC(=O)CSC(CC)C(=O)Nc1nnc(CC)s1 (stereo not given) has a viability of 96.6%.
CC(=O)c1cccc(NC(=O)Nc2cc3sccc3n2C)c1 gave a viability of 95.9%.
CN(C)S(=O)(=O)c1ccc(C(=O)Nc2ccc(F)cc2F)cc1 gave a viability of 94.4%.
Work on Cc1ccc(C(=O)N2CCN(c3ccccc3)CC2)cc1C yielded a viability of 97.7%.
CC(=O)c1c(C)nc2ccc(Br)cc2c1C(=O)O showed a viability of 97.4%.
COc1ccc(-c2nc(CS(=O)CC(=O)NCC3CCCO3)c(C)o2)cc1 (stereo not given) showed a viability of 102%.
Cn1cccc1Cc1nnc(SCC(=O)Nc2nccs2)n1CCc1ccccc1 showed a viability of 85.8%.
CCCC(=O)c1cc(F)c(N2CCN(S(=O)(=O)c3ccccc3)CC2)cc1C showed a viability of 88.5%.
Compound COc1ccccc1CNC(=O)c1cnc2ccccn2c1=O has a viability of 90.5%.
Work on O=C(O)c1cccc(-n2cnnn2)c1 yielded a viability of 101%.
Cc1oc(-c2ccc(Cl)cc2)nc1CS(=O)CC(=O)NCCN1CCCC1 (stereo not given) gave a viability of 91.4%.
Work on O=C(CCn1c(=S)[nH]c2ccccc2c1=O)N1CCOCC1 yielded a viability of 103%.
With CCCC(=O)C1=C(O)C(C(=O)OC)C(C)(C)CC1=Nc1ccccc1 (stereo not given) the viability was 88.6%.
Compound O=C(Nc1nccs1)c1cc(S(=O)(=O)N2CCCCC2)ccc1Cl has a viability of 88.6%.
For COC(=O)Nc1c(C(=O)OC)cc(OC)c(OC)c1OC, the viability was 97.4%.
